The results in this text go back to ChEMBL document CHEMBL3988442, “University of Dundee, Small-Polar-MMV Screening Library” (2021).

Set-up in all cases: scale not given: direction of the effect not stated beside the values
The target of assay [1] is Protein translocase subunit SecA (Escherichia coli (strain K12)) (UniProt P10408). Description: Assay to Identify E. coli SecA ATPase Inhibitors. The format is functional. The following applies: 30 µM.
In assay [2] the target is T1, Ubiquitin-activating enzyme e1, putative (Leishmania donovani (strain BPK282A1)) (UniProt E9BSI1).
T1 sequence (whole entry): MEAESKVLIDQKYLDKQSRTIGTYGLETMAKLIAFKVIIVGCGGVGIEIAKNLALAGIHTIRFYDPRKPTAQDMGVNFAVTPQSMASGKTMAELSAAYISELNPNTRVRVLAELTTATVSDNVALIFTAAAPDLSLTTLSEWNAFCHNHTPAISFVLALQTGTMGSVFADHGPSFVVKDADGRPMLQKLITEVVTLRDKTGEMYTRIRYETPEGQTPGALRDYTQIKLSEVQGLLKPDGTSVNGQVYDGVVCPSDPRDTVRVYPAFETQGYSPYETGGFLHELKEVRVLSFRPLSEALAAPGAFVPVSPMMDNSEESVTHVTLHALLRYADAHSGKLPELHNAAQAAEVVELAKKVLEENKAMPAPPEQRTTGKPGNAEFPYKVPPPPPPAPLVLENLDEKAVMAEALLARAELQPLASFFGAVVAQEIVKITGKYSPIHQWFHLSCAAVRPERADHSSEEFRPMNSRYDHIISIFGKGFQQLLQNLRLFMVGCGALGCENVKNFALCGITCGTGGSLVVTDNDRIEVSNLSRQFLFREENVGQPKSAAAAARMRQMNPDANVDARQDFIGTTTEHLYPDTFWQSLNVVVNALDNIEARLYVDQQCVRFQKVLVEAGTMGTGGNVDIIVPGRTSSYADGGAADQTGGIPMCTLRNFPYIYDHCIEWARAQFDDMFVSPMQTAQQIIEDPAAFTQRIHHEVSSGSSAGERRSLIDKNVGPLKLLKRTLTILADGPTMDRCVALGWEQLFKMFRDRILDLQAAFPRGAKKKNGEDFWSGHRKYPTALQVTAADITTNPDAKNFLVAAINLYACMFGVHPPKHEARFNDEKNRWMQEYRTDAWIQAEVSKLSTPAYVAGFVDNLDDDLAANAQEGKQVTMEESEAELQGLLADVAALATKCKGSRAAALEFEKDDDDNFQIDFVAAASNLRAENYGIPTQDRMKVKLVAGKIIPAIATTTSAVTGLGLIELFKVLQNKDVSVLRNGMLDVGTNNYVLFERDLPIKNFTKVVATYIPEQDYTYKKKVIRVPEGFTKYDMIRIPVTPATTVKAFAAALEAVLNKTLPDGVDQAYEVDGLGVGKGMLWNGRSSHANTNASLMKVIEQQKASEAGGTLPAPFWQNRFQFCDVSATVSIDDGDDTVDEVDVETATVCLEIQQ
Description: Leishmania donovani Ubiquitin Activating Enzyme (LdE1). The format is functional. To be noted: 30 µM.

Assay [3] has as its target AMP-activated protein kinase, AMPK (Homo sapiens) (UniProt P54646+O43741+P54619+Q9UGJ0+Q9Y478+Q13131+Q9UGI9). Description: AMP-dependent Kinase enzyme assay. An in vitro enzyme assay that detects ADP turnover that is directly proportional to AMPK activity. This uses naive AMPK that is activated during the assay with MK-8722. The format is functional. To be noted: 30 µM.

The target of assay [4] is Sialic acid-binding Ig-like lectin 9 (Homo sapiens) (UniProt Q9Y336). Description: Hs-Siglec9 ALPHAscreen SOP 20170721. The following applies: 10 µM.
Sequence of Sialic acid-binding Ig-like lectin 9 (Homo sapiens) (Q9Y336 whole entry): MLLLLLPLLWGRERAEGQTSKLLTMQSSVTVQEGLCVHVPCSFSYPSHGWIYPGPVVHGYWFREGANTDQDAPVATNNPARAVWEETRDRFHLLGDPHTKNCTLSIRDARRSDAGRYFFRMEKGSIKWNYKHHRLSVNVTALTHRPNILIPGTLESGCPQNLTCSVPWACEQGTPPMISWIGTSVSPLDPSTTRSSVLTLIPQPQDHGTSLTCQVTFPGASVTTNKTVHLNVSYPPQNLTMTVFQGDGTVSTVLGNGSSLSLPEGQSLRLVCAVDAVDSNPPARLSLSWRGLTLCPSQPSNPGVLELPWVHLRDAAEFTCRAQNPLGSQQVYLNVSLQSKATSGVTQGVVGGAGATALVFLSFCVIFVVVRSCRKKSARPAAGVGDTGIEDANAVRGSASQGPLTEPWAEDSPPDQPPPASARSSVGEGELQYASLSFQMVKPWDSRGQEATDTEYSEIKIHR
In a further assay the test system is Trypanosoma cruzi. Description: Trypanosoma cruzi phosphomannomutase and mannose-1-phosphate guanylyltransferase assay. The assay is classed as functional. The following applies: 10 µM.
Assay [5] addresses T2, Arginase-2, mitochondrial (Homo sapiens) (UniProt P78540).
T2 sequence (whole entry): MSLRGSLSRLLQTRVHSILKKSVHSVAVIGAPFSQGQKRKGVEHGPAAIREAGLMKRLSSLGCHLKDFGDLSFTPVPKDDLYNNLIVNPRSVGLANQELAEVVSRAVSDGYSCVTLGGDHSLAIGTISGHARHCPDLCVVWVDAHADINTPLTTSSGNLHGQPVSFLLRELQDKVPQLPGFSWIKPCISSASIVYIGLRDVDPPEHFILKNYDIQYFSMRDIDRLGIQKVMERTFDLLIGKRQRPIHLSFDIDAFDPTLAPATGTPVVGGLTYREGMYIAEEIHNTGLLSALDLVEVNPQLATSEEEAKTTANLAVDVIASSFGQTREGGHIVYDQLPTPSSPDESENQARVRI
Description: in vitro enzyme assay to detect the production of urea directly proportional to the activity of Arginase II. Also: in the data most compounds retested in dose-response had high values. To be noted: 33.3 µM. The format is functional.

For assay [6], the target named is T3, Proteasome subunit beta (Trypanosoma cruzi) (UniProt O96673).
T3 sequence (whole entry): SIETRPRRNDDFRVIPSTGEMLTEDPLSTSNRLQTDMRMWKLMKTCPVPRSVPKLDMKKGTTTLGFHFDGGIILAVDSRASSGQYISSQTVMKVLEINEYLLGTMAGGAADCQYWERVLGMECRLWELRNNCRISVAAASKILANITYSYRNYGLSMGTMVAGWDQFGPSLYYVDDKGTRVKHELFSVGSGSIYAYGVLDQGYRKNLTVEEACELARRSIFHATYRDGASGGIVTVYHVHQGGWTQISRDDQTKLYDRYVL
Description: Trypanosoma cruzi proteasome chymotrypsin-like activity (TcProtChymo) assay. Also: in the data most compounds retested in dose-response had high values. The assay is classed as functional. To be noted: 9.37 µM.

A further assay is filed under the species Homo sapiens. Description: To identify inhibition of the IFN signalling (Jak-Stat) pathway via expression of an eGFP reporter gene under the control of an IFN-stimulated response element (ISRE) containing MxA promoter. The following applies: 30 µM. The format is functional.
The target of assay [7] is T4, Tyrosyl-tRNA synthetase, putative (Trypanosoma cruzi (strain CL Brener)) (UniProt Q4DSP6).
T4 sequence (whole entry): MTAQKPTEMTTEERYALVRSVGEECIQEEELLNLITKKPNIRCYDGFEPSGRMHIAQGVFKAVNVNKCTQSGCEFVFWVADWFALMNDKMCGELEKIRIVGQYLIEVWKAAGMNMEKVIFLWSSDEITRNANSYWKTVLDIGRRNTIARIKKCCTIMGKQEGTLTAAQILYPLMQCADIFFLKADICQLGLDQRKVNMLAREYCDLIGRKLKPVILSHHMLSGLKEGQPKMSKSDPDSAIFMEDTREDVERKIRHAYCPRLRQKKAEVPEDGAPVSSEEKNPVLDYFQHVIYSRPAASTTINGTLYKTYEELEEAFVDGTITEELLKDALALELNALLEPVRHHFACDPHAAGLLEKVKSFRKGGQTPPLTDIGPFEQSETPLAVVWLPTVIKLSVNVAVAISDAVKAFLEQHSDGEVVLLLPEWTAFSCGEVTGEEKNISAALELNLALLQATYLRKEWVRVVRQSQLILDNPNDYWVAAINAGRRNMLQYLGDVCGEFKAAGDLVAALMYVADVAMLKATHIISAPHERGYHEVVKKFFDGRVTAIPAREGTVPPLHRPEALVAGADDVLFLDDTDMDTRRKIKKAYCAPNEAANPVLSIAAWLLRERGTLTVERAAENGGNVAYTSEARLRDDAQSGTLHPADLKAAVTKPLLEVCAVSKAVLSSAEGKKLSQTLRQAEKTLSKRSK
Description: Trypanosoma cruzi tyrosyl tRNA synthetase (TcYRS) _High Tyrosine SOP. Also: in the data most compounds retested in dose-response had high values. The assay is classed as functional. To be noted: 30 µM.

Assay [8] has as its target T4, Tyrosyl-tRNA synthetase, putative (Trypanosoma cruzi (strain CL Brener)). Description: Trypanosoma cruzi tyrosyl tRNA synthetase (TcYRS) SOP. The format is functional. The following applies: 30 µM.
Assay [9] has as its target Chromo domain-containing protein 1 (Saccharomyces cerevisiae (strain ATCC 204508 / S288c) (Baker's yeast)) (UniProt P32657). Description: ScCHD-1 Enzyme Inhibition Assay. Also: in the data most compounds retested in dose-response had high values. The format is functional. The following applies: 30 µM.

For some assays here: Entries with a potency or affinity are not part of this list.

Sequence of Chromo domain-containing protein 1 (Saccharomyces cerevisiae (strain ATCC 204508 / S288c) (Baker's yeast)) (P32657 whole entry, the tested form may be a part): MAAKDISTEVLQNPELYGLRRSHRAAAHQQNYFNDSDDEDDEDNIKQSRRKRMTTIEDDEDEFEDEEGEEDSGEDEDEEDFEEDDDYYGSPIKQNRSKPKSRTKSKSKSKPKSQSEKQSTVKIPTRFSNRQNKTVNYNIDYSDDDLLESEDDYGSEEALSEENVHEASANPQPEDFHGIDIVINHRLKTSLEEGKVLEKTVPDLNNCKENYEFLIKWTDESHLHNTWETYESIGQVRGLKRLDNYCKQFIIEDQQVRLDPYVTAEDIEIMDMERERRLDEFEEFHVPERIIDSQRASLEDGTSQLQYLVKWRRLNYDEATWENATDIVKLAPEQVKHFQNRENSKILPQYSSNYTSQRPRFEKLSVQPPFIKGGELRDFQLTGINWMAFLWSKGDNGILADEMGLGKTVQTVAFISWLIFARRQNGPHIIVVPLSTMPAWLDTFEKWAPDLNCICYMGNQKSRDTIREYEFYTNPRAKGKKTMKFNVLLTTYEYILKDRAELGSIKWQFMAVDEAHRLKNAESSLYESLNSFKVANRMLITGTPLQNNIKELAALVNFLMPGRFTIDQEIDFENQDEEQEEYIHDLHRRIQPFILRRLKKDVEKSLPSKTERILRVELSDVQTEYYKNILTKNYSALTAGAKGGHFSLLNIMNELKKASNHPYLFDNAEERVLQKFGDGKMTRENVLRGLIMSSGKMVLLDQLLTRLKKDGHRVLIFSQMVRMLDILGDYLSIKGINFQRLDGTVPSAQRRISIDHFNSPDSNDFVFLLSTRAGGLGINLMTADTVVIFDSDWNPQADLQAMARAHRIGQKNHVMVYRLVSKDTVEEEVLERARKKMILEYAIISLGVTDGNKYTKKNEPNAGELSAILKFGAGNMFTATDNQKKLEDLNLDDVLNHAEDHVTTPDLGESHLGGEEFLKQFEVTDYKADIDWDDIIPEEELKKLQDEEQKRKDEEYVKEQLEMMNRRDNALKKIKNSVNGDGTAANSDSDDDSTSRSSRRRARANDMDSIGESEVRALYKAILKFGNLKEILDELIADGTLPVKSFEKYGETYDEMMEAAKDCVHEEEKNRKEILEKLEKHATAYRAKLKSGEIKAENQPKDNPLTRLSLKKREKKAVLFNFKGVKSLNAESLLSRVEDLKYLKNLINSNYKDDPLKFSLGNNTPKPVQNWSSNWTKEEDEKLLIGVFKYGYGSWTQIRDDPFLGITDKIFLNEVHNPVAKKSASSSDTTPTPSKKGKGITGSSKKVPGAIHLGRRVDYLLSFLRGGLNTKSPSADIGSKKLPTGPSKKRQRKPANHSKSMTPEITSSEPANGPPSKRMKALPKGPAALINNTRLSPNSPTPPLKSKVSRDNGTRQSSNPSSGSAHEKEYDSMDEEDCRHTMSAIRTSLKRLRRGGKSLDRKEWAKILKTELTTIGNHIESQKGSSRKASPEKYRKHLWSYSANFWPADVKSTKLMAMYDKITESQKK
Sequence of Protein translocase subunit SecA (Escherichia coli (strain K12)) (P10408 whole entry): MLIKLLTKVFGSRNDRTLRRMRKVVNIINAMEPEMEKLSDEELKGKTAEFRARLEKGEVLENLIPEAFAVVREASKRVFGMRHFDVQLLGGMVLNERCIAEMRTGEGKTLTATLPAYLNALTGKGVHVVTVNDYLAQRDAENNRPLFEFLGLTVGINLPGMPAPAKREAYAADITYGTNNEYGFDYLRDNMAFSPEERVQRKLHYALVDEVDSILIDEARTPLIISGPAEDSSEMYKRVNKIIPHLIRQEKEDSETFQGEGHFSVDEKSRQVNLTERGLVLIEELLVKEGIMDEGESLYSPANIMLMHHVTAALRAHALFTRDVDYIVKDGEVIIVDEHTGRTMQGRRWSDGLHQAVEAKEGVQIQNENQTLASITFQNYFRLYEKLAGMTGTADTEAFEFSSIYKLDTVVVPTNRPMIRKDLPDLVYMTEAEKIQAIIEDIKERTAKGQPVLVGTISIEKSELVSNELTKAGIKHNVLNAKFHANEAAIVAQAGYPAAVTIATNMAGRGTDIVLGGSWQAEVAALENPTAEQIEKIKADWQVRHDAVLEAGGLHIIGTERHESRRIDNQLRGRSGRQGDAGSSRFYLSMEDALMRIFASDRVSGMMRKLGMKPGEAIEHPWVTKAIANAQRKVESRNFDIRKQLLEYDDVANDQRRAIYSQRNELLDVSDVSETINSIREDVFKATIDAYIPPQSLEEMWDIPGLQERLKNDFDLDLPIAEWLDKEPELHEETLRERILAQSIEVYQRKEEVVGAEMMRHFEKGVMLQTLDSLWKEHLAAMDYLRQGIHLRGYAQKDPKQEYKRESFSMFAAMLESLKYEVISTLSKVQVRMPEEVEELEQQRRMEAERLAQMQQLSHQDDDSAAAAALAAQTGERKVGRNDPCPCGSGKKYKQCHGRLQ

With `CC(C)c1nnc2n1CCN(CC(=O)N1CCc3ccccc3C1)C2`, the Percent Effect in assay [1] was -3.76%; in assay [2] it was 2.63%; in assay [3] it was -2.4%; in assay [4], 1.05%; in the assay with Trypanosoma cruzi, 6.01%; in assay [5], -1.53%. The Percent Effect was -0.167% in assay [6]; 5.07% in the assay filed under Homo sapiens; 7.35% in assay [7]; 9.76% in [8]; -9.88% in assay [9].
In the case of `CC(=O)NCCNC(=O)c1sc(-c2ccc(Cl)s2)nc1C`, the Percent Effect in [1] was -6.51%; in [2] it was 10.8%; in assay [3], 5.52%; in [4] it was -4.05%; in the assay on Trypanosoma cruzi, -5.29%; in assay [5], 1.29%. The Percent Effect in assay [6] is 4.67%; in the assay listed under Homo sapiens, 11.1%; in [7] it was 0.99%; in [8] it was -79.3%; in assay [9] it was -0.599%.
Consider `O=C(c1ccc[nH]1)N1CCCC(c2cc(C(F)(F)F)[nH]n2)C1` (stereo not given), for which the Percent Effect is -5.38% in assay [1]; -10.5% in [2]; 1.16% in assay [3]; 17.4% in [4]; -4.39% with Trypanosoma cruzi; -1.08% in [5]. Further, the Percent Effect in assay [6] is -0.0846%; in the assay listed under Homo sapiens it was 35.6%; in [7], 3.45%; in assay [8], 6.17%; in [9], -3.1%.
Regarding `O=C(c1cccs1)N1C[C@H]2CC[C@@]3(N=C(c4ccccc4)NC3=O)[C@H]2C1`, the Percent Effect in [1] is -1.64%; in assay [2] it was 7.79%; in assay [3], 0.0999%; in assay [4] it was 7.14%; in the assay with Trypanosoma cruzi it was -2.06%; in [5] it was -4.14%. For the same compound, the Percent Effect in [6] was 13.3%; in the assay listed under Homo sapiens it was 9.87%; in assay [7], 1.07%; in assay [8], 13.6%; in [9] it was -0.884%.
As to `Cc1c[nH]c(CN(C)C(=O)C2CC(=O)N(Cc3ccncc3)C2)n1` (stereo not given), the Percent Effect in assay [1] was -3.45%; in [2] it was 5.41%; in assay [3], -2.63%; in assay [4] it was -5.87%; in the assay on Trypanosoma cruzi it was -5.77%; in assay [5] it was -1.24%. The Percent Effect was 8.33% in assay [6]; 0.971% in the assay listed under Homo sapiens; -1.07% in assay [7]; 1.24% in assay [8]; -4.02% in [9].
For the compound `O=C(NCCNc1ccc(C(F)(F)F)cn1)c1ccc(Br)cc1F`, the Percent Effect in [1] was -3.12%; in [2] it was 10.4%; in assay [3], 7.24%; in assay [4], -16.8%; in the assay on Trypanosoma cruzi it was -5.39%; in assay [5] it was -2.74%. Also, the Percent Effect in assay [6] was 11.9%; in the assay listed under Homo sapiens, 6.29%; in [7] it was 3.81%; in assay [8], 14.1%; in [9], -26.3%.
On to `O=C(c1cccn2ccnc12)N1CCCN(c2cccnn2)CC1`, for which the Percent Effect in assay [1] was -3.74%; in [2], -5.2%; in [3], 6.04%; in assay [4], 5.27%; in the assay with Trypanosoma cruzi, 4.8%; in assay [5], 1.9%. Besides, the Percent Effect in assay [6] was -0.404%; in the assay filed under Homo sapiens, -11.5%; in assay [7] it was 0.952%; in [8] it was 2.35%; in assay [9] it was -10.1%.
As to `Cc1ncc(CNC(=O)CCc2cccc(F)c2)c(C2CCCN2C)n1` (stereo not given), the Percent Effect in assay [1] was -7.92%; in assay [2] it was 9.46%; in assay [3], -0.703%; in assay [4], 1.74%; in the assay with Trypanosoma cruzi, 0.988%; in assay [5], -3.94%. Moreover, the Percent Effect in assay [6] was 5.15%; in the assay listed under Homo sapiens it was 2.42%; in [7] it was 2.15%; in assay [8], 9.09%; in [9] it was -19.1%.
With `Cc1cccc(NC2CCN(C(=O)Nc3cc(F)cc(F)c3)CC2)n1`, the Percent Effect was -9.91% in assay [1]; 7.59% in assay [2]; -1.53% in assay [3]; 14.7% in assay [4]; 12.4% in the assay on Trypanosoma cruzi; -4.18% in [5]. The Percent Effect was 4.34% in assay [6]; 27.7% in the assay filed under Homo sapiens; -0.493% in assay [7]; 13.9% in assay [8]; -7.84% in assay [9].
Take `COc1ncccc1NC(=O)C1CCN(S(C)(=O)=O)CC1`: the Percent Effect in assay [1] was -2.31%; in assay [2], 15.6%; in assay [3], -6.01%; in assay [4], 4.87%; with Trypanosoma cruzi, 0.749%; in assay [5] it was -0.356%. For the same compound, the Percent Effect was 6.42% in assay [6]; 15.1% in the assay filed under Homo sapiens; 6.8% in [7]; 21.9% in assay [8]; -9.19% in [9].
